Laboratory results reported in PubChem BioAssay (EPA / NIEHS).
Some structures have more than one record in an assay (separate samples or runs), and their calls can disagree. Active and inactive are the calls of the source. The calls were made as follows: active = hit-call score of the fitted dose curve at least 0.9, where 1 is the maximum; inactive = score below 0.9.

What was measured:
[1] = read-out: Human Leukocyte Antigen - DR isotype (HLADR), HLA-DRA (gene 3122); assay: BSK_CASM3C_HLADR: BioMAP Diversity Plus: CASM3C Assay for Human Leukocyte Antigen - DR isotype (HLADR) Biomarker Activity (AID 2283043); conditions: primary human coronary artery smooth muscle cells; actives raise or lower the signal;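 also: cell-surface HLA-DR protein level quantified by ELISA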
[2] = read-out: Macrophage colony-stimulating factor (MCSF), CSF1 (gene 1435); assay: BSK_CASM3C_MCSF: BioMAP Diversity Plus: CASM3C Assay for Macrophage colony-stimulating factor (MCSF) Biomarker Activity (AID 2283044); conditions: primary human coronary artery smooth muscle cells; actives raise or lower the signal;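 also: M-CSF protein amount quantified by ELISA after 24 h exposure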
[3] = read-out: Low-density lipoprotein receptor (LDLR), LDLR (gene 3949); assay: BSK_CASM3C_LDLR: BioMAP Diversity Plus: CASM3C Assay for Low-density lipoprotein receptor (LDLR) Biomarker Activity (AID 2283045); conditions: primary human coronary artery smooth muscle cells; actives raise or lower the signal;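 also: LDLR protein level on the cell surface quantified by ELISA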
[4] = read-out: Monocyte Chemoattractant Protein-1 (MCP1), CCL2 (gene 6347); assay: BSK_CASM3C_MCP1: BioMAP Diversity Plus: CASM3C Assay for Monocyte Chemoattractant Protein-1 (MCP1) Biomarker Activity (AID 2283046); conditions: primary human coronary artery smooth muscle cells; actives raise or lower the signal;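 also: MCP-1 level quantified by ELISA 24 h after dosing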
[5] = BSK_CASM3C_Proliferation: Cell Proliferation Assessment in the BioMAP Diversity Plus: CASM3C Assay (AID 2283047); conditions: primary human coronary artery smooth muscle cells;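 also: sulforhodamine B total protein stain as relative cell number at 560 nm; sub-confluent cells exposed 48 h before staining; fitted both ways against DMSO so gain or loss of cell number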
[6] = read-out: Monokine induced gamma interferon (MIG), CXCL9 (gene 4283); assay: BSK_CASM3C_MIG: BioMAP Diversity Plus: CASM3C Assay for Monokine induced gamma interferon (MIG) Biomarker Activity (AID 2283048); conditions: primary human coronary artery smooth muscle cells; actives raise or lower the signal;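 also: MIG protein level measured by ELISA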
[7] = read-out: serum amyloid A (SAA), SAA1 (gene 6288); assay: BSK_CASM3C_SAA: BioMAP Diversity Plus: CASM3C Assay for serum amyloid A (SAA) Biomarker Activity (AID 2283049); conditions: primary human coronary artery smooth muscle cells; actives raise or lower the signal;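 also: SAA protein level quantified by ELISA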
[8] = BSK_CASM3C_SRB: Viability Assessment in the BioMAP Diversity Plus: CASM3C Assay (AID 2283050); conditions: primary human coronary artery smooth muscle cells;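 also: total protein by SRB staining as cytotoxicity measure in parallel cultures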
[9] = read-out: Thrombomodulin, THBD (gene 7056); assay: BSK_CASM3C_Thrombomodulin: BioMAP Diversity Plus: CASM3C Assay for Thrombomodulin Biomarker Activity (AID 2283051); conditions: primary human coronary artery smooth muscle cells; actives raise or lower the signal;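 also: thrombomodulin protein level measured by ELISA 24 h after dosing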
[10] = read-out: Tissue Factor, F3 (gene 2152); assay: BSK_CASM3C_TissueFactor: BioMAP Diversity Plus: CASM3C Assay for Tissue Factor Biomarker Activity (AID 2283052); conditions: primary human coronary artery smooth muscle cells; actives raise or lower the signal;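 also: cell surface tissue factor protein level read by ELISA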
[11] = read-out: Urokinase-type plasminogen activator receptor (uPAR), PLAUR (gene 5329); assay: BSK_CASM3C_uPAR: BioMAP Diversity Plus: CASM3C Assay for Urokinase-type plasminogen activator receptor (uPAR) Biomarker Activity (AID 2283054); conditions: primary human coronary artery smooth muscle cells; actives raise or lower the signal;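 also: cell-surface uPAR protein level quantified by ELISA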
[12] = read-out: Vascular cell adhesion molecule 1 (VCAM1), VCAM1 (gene 7412); assay: BSK_CASM3C_VCAM1: BioMAP Diversity Plus: CASM3C Assay for Vascular cell adhesion molecule 1 (VCAM1) Biomarker Activity (AID 2283055); conditions: primary human coronary artery smooth muscle cells; actives raise or lower the signal;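 also: VCAM-1 protein level quantified by ELISA on the cells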
[13] = read-out: Collagen III, COL3A1 (gene 1281); assay: BSK_hDFCGF_CollagenIII: BioMAP Diversity Plus: hDFCGF Assay for Collagen III Biomarker Activity (AID 2283056); conditions: primary human foreskin fibroblasts; actives raise or lower the signal
How it was run: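 Response relative to DMSO, fitted in both directions, reflects ELISA-measured collagen III in human primary skin fibroblasts 24 h after compound addition.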

[14] = read-out: Epidermal growth factor receptor (EGFR), EGFR (gene 1956); assay: BSK_hDFCGF_EGFR: BioMAP Diversity Plus: hDFCGF Assay for Epidermal growth factor receptor (EGFR) Biomarker Activity (AID 2283057); conditions: primary human foreskin fibroblasts; actives raise or lower the signal
How it was run: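 Cell-based multiplexed assay in primary human foreskin fibroblasts. EGFR is read by ELISA 24 h after treatment and compared with DMSO controls.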

[15] = read-out: Interleukin-8 (IL8), CXCL8 (gene 3576); assay: BSK_hDFCGF_IL8: BioMAP Diversity Plus: hDFCGF Assay for Interleukin-8 (IL8) Biomarker Activity (AID 2283058); conditions: primary human foreskin fibroblasts; actives raise or lower the signal
How it was run: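 Fibroblast monolayers (human foreskin, hDFCGF) received test chemical for 24 h before ELISA detection of IL-8; either increases or decreases relative to DMSO count as activity.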

[16] = read-out: Macrophage colony-stimulating factor (MCSF), CSF1 (gene 1435); assay: BSK_hDFCGF_MCSF: BioMAP Diversity Plus: hDFCGF Assay for Macrophage colony-stimulating factor (MCSF) Biomarker Activity (AID 2283060); conditions: primary human foreskin fibroblasts; actives raise or lower the signal
How it was run: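 fibroblasts (human foreskin, primary), 24 h post-dose; M-CSF by ELISA; bidirectional fit, DMSO = baseline.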

[17] = BSK_hDFCGF_SRB: Viability Assessment in the BioMAP Diversity Plus: hDFCGF Assay (AID 2283061); conditions: primary human foreskin fibroblasts;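 also: cells exposed to compound for 24 h before the read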
How it was run: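 SRB-based viability read on primary human skin fibroblasts at 24 h: TCA fixation, 0.1% dye, 560 nm. Gain or loss of signal is fitted against the DMSO negative control.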

[18] = read-out: TIMP metallopeptidase inhibitor 1 (TIMP1), TIMP1 (gene 7076); assay: BSK_hDFCGF_TIMP1: BioMAP Diversity Plus: hDFCGF Assay for TIMP metallopeptidase inhibitor 1 (TIMP1) Biomarker Activity (AID 2283062); conditions: primary human foreskin fibroblasts; actives raise or lower the signal
How it was run: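 Bidirectional curve fitting against DMSO baseline yielded this endpoint, based on ELISA detection of TIMP-1 in primary human foreskin fibroblasts exposed to compound for 24 h.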

Measured: AC50

CCC(C)c1ccccc1O (stereo unspecified)
inactive: all assays above

O=C(c1ccccc1)c1ccccc1
inactive: all assays above

CCCCCCCCCCCCOS(=O)(=O)O
active: [14] 20 µM | [16] 30900 nM | [17] 28000 nM | [18] 32000 nM
not listed: [4] | [7]
inactive: all other assays above

COc1cccc(O)c1
inactive: all assays above

O=C(O)CCC(F)(F)C(F)(F)C(F)(F)C(F)(F)C(F)(F)F
inactive: [1] | [2] | [3] | [4] | [5] | [6] | [7] | [8] | [9] | [10] | [11] | [12] | [13] | [14] | [15] | [16] | [17] | [18]
active: [16] 220 nM

CN(C)c1ccc(C(=C2C=CC(=[N+](C)C)C=C2)c2ccccc2)cc1
active: [1] 39.2 nM | [2] 0.825 µM | [3] 32.3 nM | [4] 61.5 nM | [5] 553 nM | [6] 1.17 µM | [7] 16.8 nM | [8] 0.296 µM | [9] 758 nM | [10] 19.5 nM | [11] 46.1 nM | [12] 0.554 µM | [13] 1.23 µM | [15] 2.67 µM | [16] 31.9 nM | [17] 8.2 nM | [18] 8.2 nM
inactive: [14]

O=C(NO)c1ccccc1
active: [2] 2.51 µM
inactive: all other assays above

OCCN1CN(CCO)CN(CCO)C1
active: [2] 5 µM | [3] 170 nM | [8] 20 µM | [12] 32.8 µM | [16] 20000 nM
inactive: all other assays above

CCCCCCCCCCCCCCCCCC[N+](C)(C)Cc1ccccc1
inactive: [14]
active: [1] 3450 nM | [2] 5.5 µM | [3] 6530 nM | [4] 5290 nM | [5] 2740 nM | [6] 15.4 µM | [7] 2720 nM | [8] 2.75 µM | [9] 2560 nM | [10] 296 nM | [11] 2770 nM | [12] 10 µM | [13] 0.355 µM | [15] 2.52 µM | [16] 721 nM | [17] 556 nM | [18] 553 nM
